Laboratory results: PubChem BioAssay AID1117319 (Southern Research Institute, 2015)
Values joined by “and” are separate entries in the source; they are usually repeats but may differ in a detail not shown here. Equal entries are not always repeated. About 1,500 (0.58%) of roughly 260,000 compounds were called active. Another 5% or so got no clear call; they are omitted.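 How the source made its calls: active means inhibition above a set limit at one or more doses, reproduced on every date tested; inconclusive means results disagree between test dates, or hit never tested in dose response; inactive means the rest.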 The list is a sample of the results. Potency and affinity values are given separately.

Target: Virion infectivity factor (Human immunodeficiency virus type 1 group M subtype B (isolate BH10)) + Virion infectivity factor (Human immunodeficiency virus type 1 group M subtype B (isolate BRU/LAI)) + Virion infectivity factor (Human immunodeficiency virus type 1 group M subtype B (isolate PCV12)) + Virion infectivity factor (Human immunodeficiency virus type 1 group M subtype B (isolate HXB2)) + DNA dC->dU-editing enzyme APOBEC-3G (Homo sapiens) (UniProt P69720+P69721+P69722+P69723+Q9HC16)
Experiment: inhibitors of Vif binding to APOBEC3G peptide, primary screen, biochemical, TR-FRET, GST-Vif 1-94, biotin-A3G peptide, dose response retest (AID 1117319);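 further: Vif residues 1-94 fused to GST binding biotinylated APOBEC3G peptide 110-148; 0% = full assay without inhibitor and 100% = GST in place of GST-Vif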
Conditions: stronger effect = higher value

inhibition, inactive:
CC1(C)N=C(c2ccc(Cl)cc2)C(=O)N1 -0.69%
CNC(=O)c1ccsc1NC(=O)C1CCCN1S(=O)(=O)c1cccs1 (configuration not stated) -0.6%
NC1=NC(=O)C(=Cc2ccccc2)S1 1.08%
Cc1ccccc1-c1ccc(/C=C2/SC(N3CCOCC3)=NC2=O)o1 6.07%
O=C1N=C(N2CCOCC2)S/C1=C/c1cccs1 1.92%
O=C1N=C(N2CCOCC2)S/C1=C\c1cccs1 -6.4%
O=C1N=C(N2CCCC2)S/C1=C\c1ccccc1 27.9%
Cc1ccc(-c2ccc(/C=C3\SC(N4CCOCC4)=NC3=O)o2)cc1 6.18%
NC1=NC(=O)/C(=C/c2cccs2)S1 10%
O=C1N=C(N2CCOCC2)S/C1=C\c1ccc(-c2ccccc2Cl)o1 21.8%
O=C(CCc1nnc(CCc2ccccc2)o1)N1CCCCC1CCn1cccn1 (configuration not stated) -2.83%
CC(=O)NCCn1c(SCc2ccc(C)cc2C)nc2ccccc2c1=O -4.41%
COCc1cc(=O)[nH]c(N2CCN(C(=O)c3ccco3)CC2)n1 -8.81%
CCOc1ccc(NC(=O)c2cc3c(=O)n(C)c4ccccc4c3n2C)cc1 -12%
O=C(CNC(=O)c1cc2ccccc2o1)NCc1cccs1 15.4%
Clc1ccc(NCn2cncn2)nc1 10.8%
CCc1cccc(C)c1NC(=O)CO/N=C(\C)c1cc2ccccc2o1 -0.14%
CC(OC(=O)CCC1CCCCC1)C(=O)Nc1ccc(S(N)(=O)=O)cc1 (configuration not stated) 6.23%
O=C(O)c1cccc(-c2ccccc2)c1O 2.46%
O=C(O)c1cccc2cc(-c3ccccc3)oc(=O)c12 3%
Nc1c(O)ccc2c1C(=O)c1ccccc1C2=O 10.2%
Cc1oc2c(O)c(O)ccc2c(=O)c1-c1cnn(-c2ccccc2)c1 28.2%
CCOC(=O)C(C#N)=C1CCN(Cc2ccccc2)CC1 -5.62%
CN1CCN(S(=O)(=O)c2ccc(NC(=S)NC(=O)c3ccccc3)cc2)CC1 0.13%
Cc1ccc(C(=O)NC(=S)Nc2ccc(S(=O)(=O)N3CCN(C)CC3)cc2)cc1 1.48%
COc1ccc(CNC(=O)COC(=O)c2c(NC(C)=O)sc(C)c2C)cc1OC 1.62%
O=C(O)C1CC(=O)N(c2ccc(OCc3ccc(Cl)cc3Cl)cc2)C1 (configuration not stated) 4.2%
N#CC(C#N)=c1ccc2c(c1)N1C3=C(CCCC3)CC3CCCCC31N=2 (configuration not stated) 20.5%
CC(CCc1ccccc1)NC(=O)C1CCN(S(=O)(=O)N2CCOCC2)CC1 (configuration not stated) -3.69%
COC(=O)c1ccc(-n2nc(C(F)(F)F)c3c2-c2ccoc2CC3)cc1 14.2%
O=C(O)c1ccc(-n2nc(C(F)(F)F)c3c2CCCC3)cc1 0.77%
O=C(CCn1c(=S)oc2ccccc21)NC1CCCCCCC1 -0.87%
CCCC1CC(C#N)N(N(C)C)C1=C(C#N)C#N (configuration not stated) -4.37%
Cc1ccc(NC(=S)C2=C(O)c3sccc3N(C)S2(=O)=O)cc1 10.2%
CN1c2ccccc2C(O)=C(C(=S)Nc2ccc(F)c(Cl)c2)S1(=O)=O -0.79%
CC(C)n1ncc2c(C(=O)NCCc3ccc(S(N)(=O)=O)cc3)cc(C3CC3)nc21 1.54%
COc1ccc(CCNC(=O)Cn2cnc3c(cnn3C(C)(C)C)c2=O)cc1OC -3.55%
COc1ccc(C(=O)Nc2nc3ccc(S(C)(=O)=O)cc3s2)cc1 -53.8%
Cc1cc(C)nc(NS(=O)(=O)c2ccc(N/C=C/C(=O)c3ccc(Cl)c(Cl)c3)cc2)n1 32.2%
Cc1ccc(NC(=O)COC(=O)c2ccc(S(=O)(=O)N3CCCC3)cc2)cc1 -1.07%
Cc1ccc(C(=O)OCC(=O)Nc2ccc(S(N)(=O)=O)cc2)c(O)c1 -10.3%
Cc1ccc(NC(=O)CNc2cccc(C)c2C)c(C)c1 21.8%
Nc1nc(N)c(N=Nc2ccc(S(N)(=O)=O)cc2)c(=O)[nH]1 1.9%
Cc1c(C#N)c(O)[nH]c(=O)c1N=Nc1ccc(S(N)(=O)=O)cc1 3.16%
CN(C)c1ccc(N=Nc2ccc(S(N)(=O)=O)cc2)cc1 5.84%
NS(=O)(=O)c1ccc(N=Nc2c(O)ccc3ccccc23)cc1 9.6%
CCOC(=O)c1csc(NC(=O)CN2CCOCC2)n1 -8.71%
Cc1cccc(N2CCN(Cc3nc(-c4cccc(Oc5ccccc5)c4)oc3C)CC2)n1 3.4%
CCN(CC)S(=O)(=O)c1cccc(NC(=O)C2SC(=Nc3ccc(C)cc3C)C(C(=O)NCC3CCCO3)=C2N)c1 (configuration not stated) 2.72%
Cc1cc2cc(C(=O)N3CCc4c([nH]c5ccccc45)C3c3ccccn3)ccc2o1 (configuration not stated) 10.8%
O=C(c1ccccc1O)N1CCOCC1 -1.64%
O=C(O)C1C=CC(C(=O)O)c2ccccc21 (configuration not stated) -4.89%
COc1cccc(C2Nc3c(F)cc(Br)cc3C3C=CCC32)c1OC (configuration not stated) 5.44%
CC(=O)N1c2ccc(Cl)cc2C2C=CCC2C1c1cccc2ccccc12 (configuration not stated) 19.4%
COc1ccccc1C1CCN(C(=O)c2ccccc2)CC1 6.08%
O=C(c1ccccc1)c1ccccc1C(=O)N1CCOCC1 5.31%
Cc1ccc(C)c(NC(=O)C2CC=CCC2C(=O)O)c1 (configuration not stated) -2.09%
CCC(C)[C@H](NC(=O)C1CCN(C(=O)[C@H](Cc2ccccc2)NC(=O)OC(C)(C)C)CC1)C(=O)O (some centres not stated) 7.73%
Cc1ccc(C(=O)NNC(=O)c2ccc3ccccc3c2)cc1 1.23%
O=C(c1ccc(S(=O)(=O)N2CCCCCC2)cc1)N1CCN(c2ccccn2)CC1 -5.37%
Cc1cc(C(=O)N2CCc3c([nH]c4ccccc34)C2c2c(F)cccc2Cl)no1 (configuration not stated) -4.57%
O=C(Nc1ccc(S(=O)(=O)N2CCOCC2)cc1)c1cc(-c2ccccc2O)n[nH]1 -5.69%
CSCCC(NS(=O)(=O)c1ccc(C)cc1)C(=O)NCC(C)(C)N1CCOCC1 (configuration not stated) 26.5%
CCOc1cc(C(=O)Oc2cc(C)[nH]c(=O)c2[N+](=O)[O-])cc(OCC)c1OCC -2.15%
CCCC(=O)Nc1nnc(-c2ccco2)s1 5.96%
CC(C)C(=O)Nc1nnc(-c2ccco2)s1 -4.43%
O=C(COC(=O)Cn1cnc2ccccc2c1=O)NCc1ccccc1 -5.43%
COCCn1c(C)cc(C(=O)COC(=O)c2c(C)nn(Cc3ccccc3)c2C)c1C 15.2%
Cc1nn(Cc2ccccc2)c(C)c1C(=O)OCC(=O)c1cc(C)n(CC(F)(F)F)c1C 13.3%
C=CCOc1ccc(CNc2nccs2)cc1OC -2.98%
Cn1nnnc1SCc1cc(=O)n2ccsc2n1 8.97%
COc1ccc(OCCNC(=S)Nc2cccc3ccccc23)cc1 2.41%
O=C(NC(NC(=S)Nc1cccc(C(=O)O)c1)C(Cl)(Cl)Cl)OCc1ccccc1 (configuration not stated) 16%
CCCCOC(=O)c1cc(C)nc2ccc(Br)cc12 10.8%
CC1=C(C(=O)Nc2ccccc2)C(c2ccco2)NC(=S)N1 (configuration not stated) -0.58%
CC1=C(C(=O)Nc2ccccc2)C(c2ccco2)NC(=O)N1 (configuration not stated) -0.31%
N#C/C(=C\c1cccs1)C(=O)N1CCOCC1 4.24%
CCOc1ccc(-n2cc(C(=O)NCCOC)c3cc(OC)c(OC)cc3c2=O)cc1 -0.11%
CC1=CCC2C(=O)N(c3ccc4ccccc4n3)C(=O)C2C1 (configuration not stated) 3.04%
O=C(COC(=O)c1n[nH]c(=O)c2ccccc12)c1ccc(Cl)cc1 -6%
COc1cc(C2CC(=O)c3c(O)cc(O)cc3O2)ccc1O (configuration not stated) 9.19%
COc1ccc([C@H]2CC(=O)c3c(O)cc(O)cc3O2)cc1O 9.99%
Cc1nnc(SCc2cc([N+](=O)[O-])cc3c2OCOC3)n(N)c1=O 20.5%
O=[N+]([O-])c1cc2c(c(CSc3ncccn3)c1)OCOC2 1.34%
COc1ccc(CCNC(=O)COc2coc(CN3c4ccccc4CC3C)cc2=O)cc1OC (configuration not stated) 3.96%
CCOC(=O)c1oc2ccc(/C=N/O)c(Cl)c2c1C -0.46%
CC1CN(C(=O)COC(=O)c2cnc(Cl)c(Cl)c2)CC(C)O1 (configuration not stated) -12.2%
Nc1ncnc2c1ncn2[C@@H]1O[C@H](CNC(=O)[C@@H]2C[C@H](F)CN2)[C@@H](O)[C@H]1O -0.68%
COc1cccc(CNc2ccc(F)c([N+](=O)[O-])c2)c1O -12%
COCCCn1c(=NC(=O)c2ccncc2)c(C#N)cc2c(=O)n3cccc(C)c3nc21 3.9% and 7.65%
CCCCn1c(=NC(=O)c2ccc3c(c2)OCO3)c(C#N)cc2c(=O)n3cccc(C)c3nc21 6.53%
O=C(c1cccc(S(=O)(=O)N2CCc3ccccc32)c1)N1CCN(c2ccccn2)CC1 -7.91%
Cc1cnc(C(=O)OCC(=O)Nc2cc(-c3cc(C)c(C)cc3C)nn2-c2ccccc2)cn1 3.14%
S=c1[nH]nc(-c2cc(-c3ccco3)[nH]n2)n1-c1ccccc1 4.55%
COc1ccccc1-n1c(-c2ccco2)n[nH]c1=S -2.63%
COc1ccccc1-n1c(-c2cc(-c3ccc(F)cc3)n[nH]2)n[nH]c1=S 0.73%
S=c1[nH]nc(-c2cc(-c3ccco3)[nH]n2)n1-c1cccc2ccccc12 16.8%
